Each structure is given as a SMILES string.

The assay relates to HepG2. In words: GSK_TCMDC: Percent inhibition of human HepG2 cell line. Test compounds present at 10uM. Format: functional.
By Inhibition is commonly meant the percentage by which the read-out fell short of the control. Read a low Inhibition as a weak effect. `Cc1cc(N[C@@H](Cc2ccccc2)C(=O)NCCOc2ccccc2)nc(NCCOc2ccccc2)n1.O=C(O)C(F)(F)F` registered an Inhibition of 0%.
Turning to `O=C(O)C(F)(F)F.OC1CCCN(Cc2ccc(-c3ccc(-c4nc5cc(F)ccc5[nH]4)s3)cc2)C1` (centres undefined), the Inhibition stood at 40%.
The molecule `CCOC(=O)c1ccc(N=C2SC(=Cc3cc(Br)ccc3O)C(=O)N2C)cc1` displayed an Inhibition of 0%.
As to `CO/C(=C\C=C\c1cc2cc(Cl)c(Cl)cc2[nH]1)C(=O)Nc1ccc(NCCN(C)C)nc1.Cl`, the Inhibition was found to be 27%.
On to `CCc1c(C(=O)NC2CCC(N3CCC(c4ccccc4C)CC3)CC2)[nH]c2ccc(Br)cc12` (centres undefined), for which the Inhibition turned out to be 81%.
In the case of `CC(C)C[C@H](Nc1ccnc(NCC2CCCCC2)n1)C(=O)NCCOc1ccccc1.O=C(O)C(F)(F)F` it was 37%.
Molecule `Cc1ccc(S(=O)(=O)n2nccc2-c2c(-c3ccc(Cl)cc3)noc2C)cc1` yielded an Inhibition of 0%.
Regarding `CC(C)(C)OC(=O)NCc1ccc(Nc2nnc(-c3cccc(C(=O)NCc4cc(C(F)(F)F)cc(C(F)(F)F)c4)c3)o2)cc1`, the Inhibition turned out to be 4%.
Regarding `N#Cc1ccc2[nH]cc(CN3CCC4(CC3)CN(CCNCc3ccccc3)C(=O)O4)c2c1.O=C(O)C(F)(F)F`, the Inhibition stood at 0%.
In the case of `c1ccc(COc2ccc(Nc3ncnc4cnc(-c5ccc(CNc6cccnc6)o5)cc34)cc2)cc1`, the Inhibition came out at 2%.
For the molecule `COc1cccc(C2CCN(CCN3CCC(CNC(=O)c4ccc(-c5ccc(C(F)(F)F)cc5)cc4)CC3)CC2)c1`, the Inhibition was 41%.
The same measure for `CN1CCN(c2ccc(-c3nc4ccc(OCc5cc(Cl)cc(Cl)c5)c(C(N)=O)c4[nH]3)cc2)CC1`: 45%; for `O=C(/C=C/c1ccc(Cl)c(Cl)c1)NCCCCCN1CCCN(C(=O)Nc2cc(Cl)cc(Cl)c2)CC1`: 53%; for `N#Cc1ccc2c(c1)CN(C1CCC(NC(=O)/C=C/c3cc(C(F)(F)F)cc(C(F)(F)F)c3)CC1)CCC2` (centres undefined): 34%.
In the case of `Cc1ccc(C(=O)Cn2nc(-c3ccc(C)c(S(=O)(=O)N4CCCCC4)c3)ccc2=O)cc1` it was 6%; in that of `CCCCCCN1CCC(NCc2cccc(-n3ccnc3)c2)CC1.O=C(O)C(F)(F)F`, 3%; in that of `Cl.FC(F)(F)c1ccc2c(NCCc3ccccc3)ccnc2c1`, 14%.
Regarding `CC(C)(C)c1ccc(CNC(=O)c2ccc(-c3nc4ccc(Cl)cc4[nH]3)cc2)cc1`, the Inhibition is 14%.
With `CCNc1cc(C(=O)N[C@@H](Cc2ccccc2)[C@H](O)CNC2(CC)CCCCC2)cc(N2CCCCS2(=O)=O)c1.Cl`, the Inhibition is 3%.
In turn, `CCCC(=O)NC(c1cccs1)c1cc(Cl)c2cccnc2c1O` (centres undefined) gave an Inhibition of 51%.
Take `OC(CNc1ccnc(Nc2ccc(Cl)cc2)n1)c1ccccc1C(F)(F)F` (centres undefined): the Inhibition worked out at 22%.
In turn, `NC1CCN(Cc2cccc(-c3ccc(-c4nc5cc(F)ccc5[nH]4)cc3)c2)C1.O=C(O)C(F)(F)F` (centres undefined) gave an Inhibition of 24%.
As to `O=C(/C=C/c1ccc(Cl)c(Cl)c1)NCCCCCN1CCC(C(=O)Nc2cccc(Cl)c2)CC1`, the Inhibition turned out to be 48%.
The molecule `Cc1cccc2nc(-c3cccc(-c4ccc(NC(=O)C(C)CN5CCN(C)CC5)cc4)c3)[nH]c12` (centres undefined) yielded an Inhibition of 7%.
In the case of `CC(Cc1ccc(CN2CCN(Cc3ccccc3)CC2)cc1)NCC(O)c1cccc(C(F)(F)F)c1.Cl` (centres undefined) it was 51%; in that of `O=c1cc(NCC2(CNCc3cn(Cc4ccccc4)c4ccccc34)CCCCC2)[nH]c2ccccc12`, 27%.
For the molecule `COc1ccc(-c2ccc(NC(=O)c3cccc(C#N)c3)cc2)cc1CN1CCN(C)CC1.O=C(O)C(F)(F)F`, the Inhibition stood at 26%.
`COc1cccc(-c2ccc(C(=O)NC3CCN(Cc4ccc(C(C)(C)C)cc4)CC3)s2)c1.O=C(O)C(F)(F)F` displayed an Inhibition of 43%.
Take `COc1ccc2nccc([C@@H](O)CN3CCC(NC(=O)C(=O)c4c[nH]c5c(C)cccc45)CC3)c2c1`: the Inhibition was 17%.
For `O=C(/C=C/c1ccc(C(F)(F)F)cc1)NCCCCCN1CCN(C(=O)Nc2ccc(Cl)c(Cl)c2)CC1`, the Inhibition is on record as 37%.
The molecule `Br.CC1(C)NC(N)=NC(=N)N1OCCCSc1ccccc1` had an Inhibition of 69%.
In the case of `CCCC(C)NC[C@@H](O)[C@H](Cc1ccccc1)NC(=O)c1cc(C2CCCC2)cc(N2CCCCS2(=O)=O)c1.Cl` (some centres undefined) it was 8%; in that of `COCCOc1nc(N)nc2ncc(Cc3cc(OC)ccc3OC)c(C)c12`, 61%.
The molecule `CCN(CC)CCOc1cc2c(cc1Br)-c1cc(Br)c(OCCN(CC)CC)cc1C2=NO.Cl` showed an Inhibition of 99%.
Consider `COc1ccc(-c2cccc(NC(=O)c3cccc(Cl)c3)c2)cc1CN1CCC(O)CC1.O=C(O)C(F)(F)F`, for which the Inhibition worked out at 38%.
The same measure for `Cc1cccc2nc(-c3ccc(-c4ccc(CN5CCN(c6ccc(C#N)cn6)CC5)cc4)s3)[nH]c12.O=C(O)C(F)(F)F`: 10%; for `Cc1ccc(Oc2cnn(C)c(=O)c2Nc2cccc(C(=O)NCCc3ccccn3)c2)c(C)c1`: 0%; for `CN1CCOc2ccc(Nc3nnc(-c4cccc(-c5cccnc5)c4)o3)cc2C1`: 0%.
Consider `CCCN(CCC)CCCOc1ccc(C(=O)c2c(-c3ccc(OCCCN(CCC)CCC)cc3)oc3ccc(Cl)cc23)cc1.Cl`, for which the Inhibition was 100%.

These data come from ChEMBL document CHEMBL1157539, “Thousands of chemical starting points for antimalarial lead identification” (Nature, 2010).
